{"source": "paper PMC7862700", "about": "“An all-to-all approach to the identification of sequence-specific readers for epigenetic DNA modifications on cytosine”", "assay_in_all_cases": "DAPPL (digital affinity profiling via proximity ligation, sequencing); 10 mM Tris-HCl pH 7.5, 50 mM NaCl, 1 mM DTT, 4% glycerol, room temperature, 30 min; GST-TFs on glutathione beads, 16-mer random dsDNA library, 0.1% formaldehyde crosslink after washing; high values mean tight binding", "key": {"FEV": {"molecular_target": "T1, FEV (Homo sapiens, UniProt Q99581 1-238)", "T1 sequence": "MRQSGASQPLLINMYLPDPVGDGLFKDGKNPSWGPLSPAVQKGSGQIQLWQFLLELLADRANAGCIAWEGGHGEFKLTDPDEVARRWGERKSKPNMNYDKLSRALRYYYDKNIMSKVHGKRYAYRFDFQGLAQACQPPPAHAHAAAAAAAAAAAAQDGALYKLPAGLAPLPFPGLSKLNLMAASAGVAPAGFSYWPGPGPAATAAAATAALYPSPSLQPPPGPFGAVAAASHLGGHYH", "conditions": "protein: recombinant; tags: N-terminal GST; dsDNA, one strand shown", "how_it_was_run": "(§1)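 Sequencing on an Illumina NextSeq500 followed washing, crosslinking with 0.1% formaldehyde, proximity ligation (BsaI/T4 ligase, 1 h, 37 °C) and PCR amplification of pools that had been incubated for 30 min at room temperature with 200 nmole of a random double-stranded 16-mer DNA library in Tris/NaCl/DTT/glycerol buffer. Each pool held DNA-barcoded human transcription factors, expressed in yeast as GST fusions and captured on glutathione beads, plus a tag-only sample. Binding signal is a hexamer's read frequency for a factor divided by its frequency in the tag-only sample.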"}, "ETV5": {"molecular_target": "ETV5 (Homo sapiens, UniProt P41161 1-510)", "sequence (P41161 whole entry)": "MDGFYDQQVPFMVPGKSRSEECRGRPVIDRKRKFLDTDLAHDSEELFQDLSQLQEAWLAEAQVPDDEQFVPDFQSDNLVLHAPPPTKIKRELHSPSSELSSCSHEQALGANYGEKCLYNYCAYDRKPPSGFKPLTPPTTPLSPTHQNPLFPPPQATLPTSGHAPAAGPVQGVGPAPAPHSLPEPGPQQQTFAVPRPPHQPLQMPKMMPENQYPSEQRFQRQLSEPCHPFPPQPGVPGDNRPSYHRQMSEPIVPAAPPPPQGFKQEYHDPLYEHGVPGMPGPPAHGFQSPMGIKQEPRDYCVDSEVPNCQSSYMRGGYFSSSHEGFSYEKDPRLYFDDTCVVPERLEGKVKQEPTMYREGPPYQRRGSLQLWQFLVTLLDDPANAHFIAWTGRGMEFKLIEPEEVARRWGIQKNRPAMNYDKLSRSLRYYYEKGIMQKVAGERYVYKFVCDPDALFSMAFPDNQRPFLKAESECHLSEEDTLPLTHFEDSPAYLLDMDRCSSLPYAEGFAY", "conditions": "protein: recombinant; tags: N-terminal GST; dsDNA, one strand shown", "how_it_was_run": "as §1"}, "HSF1": {"molecular_target": "HSF1 (Homo sapiens, UniProt Q00613 1-529)", "sequence (Q00613 whole entry)": "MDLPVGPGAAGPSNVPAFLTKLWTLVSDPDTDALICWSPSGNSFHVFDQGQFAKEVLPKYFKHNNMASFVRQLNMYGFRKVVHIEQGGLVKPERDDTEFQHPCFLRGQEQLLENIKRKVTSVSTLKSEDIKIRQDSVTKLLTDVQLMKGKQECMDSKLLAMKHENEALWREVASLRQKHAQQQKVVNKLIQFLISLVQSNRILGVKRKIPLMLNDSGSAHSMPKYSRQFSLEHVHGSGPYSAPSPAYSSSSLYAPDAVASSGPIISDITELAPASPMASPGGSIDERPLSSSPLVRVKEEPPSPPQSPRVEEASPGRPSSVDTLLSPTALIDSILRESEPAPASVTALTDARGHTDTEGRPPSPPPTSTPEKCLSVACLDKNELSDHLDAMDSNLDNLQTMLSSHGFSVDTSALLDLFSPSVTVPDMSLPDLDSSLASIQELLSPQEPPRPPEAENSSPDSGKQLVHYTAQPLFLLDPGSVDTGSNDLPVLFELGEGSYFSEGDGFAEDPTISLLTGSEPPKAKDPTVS", "conditions": "protein: recombinant; tags: N-terminal GST; chain copies: 3; dsDNA, one strand shown", "how_it_was_run": "as §1"}, "SPIC": {"molecular_target": "T2, SPIC (Homo sapiens, UniProt Q8N5J4 1-248)", "T2 sequence": "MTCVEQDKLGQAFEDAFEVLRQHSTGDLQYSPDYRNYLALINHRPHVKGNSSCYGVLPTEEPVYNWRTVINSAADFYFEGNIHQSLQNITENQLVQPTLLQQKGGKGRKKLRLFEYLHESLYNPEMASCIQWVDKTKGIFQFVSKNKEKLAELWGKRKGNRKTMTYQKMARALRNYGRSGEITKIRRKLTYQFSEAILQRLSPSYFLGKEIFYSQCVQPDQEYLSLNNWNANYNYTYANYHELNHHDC", "conditions": "protein: recombinant; tags: N-terminal GST; dsDNA, one strand shown", "how_it_was_run": "as §1"}, "ELF4": {"molecular_target": "ELF4 (Homo sapiens, UniProt Q99607 1-663)", "sequence (Q99607 whole entry)": "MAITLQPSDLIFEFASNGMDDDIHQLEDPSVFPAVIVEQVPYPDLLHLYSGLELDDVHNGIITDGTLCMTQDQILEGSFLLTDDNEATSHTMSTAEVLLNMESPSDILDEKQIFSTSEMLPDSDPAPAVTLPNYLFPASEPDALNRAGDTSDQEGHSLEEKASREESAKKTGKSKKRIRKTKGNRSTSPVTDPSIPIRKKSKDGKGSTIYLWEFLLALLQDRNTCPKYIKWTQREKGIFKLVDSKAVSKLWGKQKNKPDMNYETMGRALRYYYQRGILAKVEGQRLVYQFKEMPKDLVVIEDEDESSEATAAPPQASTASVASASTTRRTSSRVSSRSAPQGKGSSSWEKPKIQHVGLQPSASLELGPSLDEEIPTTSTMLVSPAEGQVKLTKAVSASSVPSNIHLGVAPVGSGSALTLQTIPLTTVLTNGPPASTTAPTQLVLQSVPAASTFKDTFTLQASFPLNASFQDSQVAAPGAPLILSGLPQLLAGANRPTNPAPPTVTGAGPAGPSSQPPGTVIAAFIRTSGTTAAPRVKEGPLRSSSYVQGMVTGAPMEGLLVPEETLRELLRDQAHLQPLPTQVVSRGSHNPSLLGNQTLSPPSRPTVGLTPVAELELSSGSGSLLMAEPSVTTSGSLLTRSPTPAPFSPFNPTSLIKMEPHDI", "conditions": "protein: recombinant; tags: N-terminal GST; dsDNA, one strand shown", "how_it_was_run": "as §1"}, "ELK4": {"molecular_target": "T3, ELK4 (Homo sapiens, UniProt P28324-2 1-405)", "T3 sequence": "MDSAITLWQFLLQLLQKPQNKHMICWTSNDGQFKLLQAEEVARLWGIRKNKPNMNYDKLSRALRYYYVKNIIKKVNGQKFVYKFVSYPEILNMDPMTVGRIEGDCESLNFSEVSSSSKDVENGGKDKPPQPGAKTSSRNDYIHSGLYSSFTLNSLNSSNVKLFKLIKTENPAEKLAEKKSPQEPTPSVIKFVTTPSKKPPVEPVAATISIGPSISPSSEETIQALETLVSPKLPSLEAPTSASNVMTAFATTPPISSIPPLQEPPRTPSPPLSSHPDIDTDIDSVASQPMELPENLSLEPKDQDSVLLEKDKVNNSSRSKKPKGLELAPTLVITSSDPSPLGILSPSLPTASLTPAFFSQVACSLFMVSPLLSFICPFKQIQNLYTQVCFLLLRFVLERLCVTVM", "conditions": "protein: recombinant; tags: N-terminal GST; dsDNA, one strand shown", "how_it_was_run": "as §1"}, "ETV2": {"molecular_target": "T4, ETV2 (Homo sapiens, UniProt O00321 1-342)", "T4 sequence": "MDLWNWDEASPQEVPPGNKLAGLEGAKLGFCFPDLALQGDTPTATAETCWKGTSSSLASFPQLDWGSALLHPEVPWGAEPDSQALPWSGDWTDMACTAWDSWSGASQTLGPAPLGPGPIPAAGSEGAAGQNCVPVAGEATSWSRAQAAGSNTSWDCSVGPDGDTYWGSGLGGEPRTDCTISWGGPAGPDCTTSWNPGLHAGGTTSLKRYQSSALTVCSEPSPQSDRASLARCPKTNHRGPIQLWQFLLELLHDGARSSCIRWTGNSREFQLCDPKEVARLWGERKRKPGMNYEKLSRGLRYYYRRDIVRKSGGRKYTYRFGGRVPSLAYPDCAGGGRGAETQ", "conditions": "protein: recombinant; tags: N-terminal GST; dsDNA, one strand shown", "how_it_was_run": "as §1"}, "ELF3": {"molecular_target": "T5, ELF3 (Homo sapiens, UniProt P78545 1-371)", "T5 sequence": "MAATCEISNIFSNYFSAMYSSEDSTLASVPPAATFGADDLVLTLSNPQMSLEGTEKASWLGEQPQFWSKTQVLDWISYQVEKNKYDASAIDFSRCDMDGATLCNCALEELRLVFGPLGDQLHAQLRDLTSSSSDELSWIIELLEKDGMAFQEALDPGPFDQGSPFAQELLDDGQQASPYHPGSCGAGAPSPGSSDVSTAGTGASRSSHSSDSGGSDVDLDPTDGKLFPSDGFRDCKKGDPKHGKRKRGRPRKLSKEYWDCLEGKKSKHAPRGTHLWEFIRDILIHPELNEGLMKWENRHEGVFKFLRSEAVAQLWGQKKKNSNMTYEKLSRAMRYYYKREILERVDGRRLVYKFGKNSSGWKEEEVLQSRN", "conditions": "protein: recombinant; tags: N-terminal GST; dsDNA, one strand shown", "how_it_was_run": "as §1"}, "CRX": {"molecular_target": "CRX (Homo sapiens, UniProt O43186 1-299)", "sequence (O43186 whole entry)": "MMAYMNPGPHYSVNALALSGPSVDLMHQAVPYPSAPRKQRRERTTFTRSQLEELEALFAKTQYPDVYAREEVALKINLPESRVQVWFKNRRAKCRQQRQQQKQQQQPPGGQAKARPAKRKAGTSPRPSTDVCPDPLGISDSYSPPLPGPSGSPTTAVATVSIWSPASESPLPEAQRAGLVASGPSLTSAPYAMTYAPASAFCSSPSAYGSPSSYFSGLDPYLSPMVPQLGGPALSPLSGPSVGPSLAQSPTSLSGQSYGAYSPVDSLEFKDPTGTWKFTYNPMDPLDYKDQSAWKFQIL", "conditions": "protein: recombinant; tags: N-terminal GST; dsDNA, one strand shown", "how_it_was_run": "as §1"}, "ETV1": {"molecular_target": "ETV1 (Homo sapiens, UniProt P50549 1-477)", "sequence (P50549 whole entry)": "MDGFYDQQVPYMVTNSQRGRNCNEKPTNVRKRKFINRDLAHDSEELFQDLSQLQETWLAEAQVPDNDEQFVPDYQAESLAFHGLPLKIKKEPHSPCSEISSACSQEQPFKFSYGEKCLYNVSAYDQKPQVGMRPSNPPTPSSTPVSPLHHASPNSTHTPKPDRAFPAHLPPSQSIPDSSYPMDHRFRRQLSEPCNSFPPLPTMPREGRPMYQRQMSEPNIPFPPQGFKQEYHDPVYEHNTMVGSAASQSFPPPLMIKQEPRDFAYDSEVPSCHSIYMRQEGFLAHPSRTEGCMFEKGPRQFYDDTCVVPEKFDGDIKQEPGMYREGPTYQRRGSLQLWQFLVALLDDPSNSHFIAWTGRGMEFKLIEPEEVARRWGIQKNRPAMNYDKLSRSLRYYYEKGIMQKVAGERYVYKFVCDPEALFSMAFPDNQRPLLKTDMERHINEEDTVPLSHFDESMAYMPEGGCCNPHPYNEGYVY", "conditions": "protein: recombinant; tags: N-terminal GST; dsDNA, one strand shown", "how_it_was_run": "as §1"}}, "data": [{"sequence": "TATTCT", "values": [{"measurement": "binding signal", "setting": "FEV", "result": "1.27 fold enrichment (6-mer frequency, TF over GST control)"}, {"measurement": "binding signal", "setting": "ETV5", "result": "1.33 fold enrichment (6-mer frequency, TF over GST control)"}, {"measurement": "binding signal", "setting": "HSF1", "result": "2.77 fold enrichment (6-mer frequency, TF over GST control)"}, {"measurement": "binding signal", "setting": "SPIC", "result": "1.28 fold enrichment (6-mer frequency, TF over GST control)"}, {"measurement": "binding signal", "setting": "ELF4", "result": "1.38 fold enrichment (6-mer frequency, TF over GST control)"}, {"measurement": "binding signal", "setting": "ELK4", "result": "1.37 fold enrichment (6-mer frequency, TF over GST control)"}, {"measurement": "binding signal", "setting": "ETV2", "result": "1.29 fold enrichment (6-mer frequency, TF over GST control)"}, {"measurement": "binding signal", "setting": "ELF3", "result": "1.38 fold enrichment (6-mer frequency, TF over GST control)"}, {"measurement": "binding signal", "setting": "CRX", "result": "1.9 fold enrichment (6-mer frequency, TF over GST control)"}, {"measurement": "binding signal", "setting": "ETV1", "result": "1.4 fold enrichment (6-mer frequency, TF over GST control)"}]}]}
